Measured values from PubChem BioAssay (NCI).
The panel holds about 83,000 compounds, 20% with a hit somewhere; the sample as a whole holds those more often.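 Growth was measured after 48 h exposure to one concentration of compound in 96-well plates. Values under 10 count as active.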 Calls of active or inactive are those of the source.

Test system: HL-60(TB) leukemia
Experiment: NCI-60 one-dose screen, 48 h (100 = growth as untreated, 0 = no growth, -100 = all killed)
Conditions: 10 µM unless noted

How did the growth turn out when `COc1cccc(CC(C)=C(c2ccc(OCCN3CCCCC3)cc2)c2ccc(OCCN3CCCCC3)cc2)c1` was run?
The growth was -57.5% (active).

`COc1cc2cc(Oc3ccc(NC(=O)Nc4ccc(Cl)c(C(F)(F)F)c4)cc3)c(C)nc2cc1OC` was tested. Which growth did it give?
Its growth is -40.6% (active).

`CC1(C)CC([P+](c2ccccc2)(c2ccccc2)c2ccccc2)=NN1` was tested. Which growth did it give?
Its growth is -49.2% (active).
